The record followed here is the supplement of paper PMC7726561.

This test concerns the target HLA-C*04:01. In words: thermal melting temperature (Tm) of peptide-HLA complex; higher = more thermostable pHLA complex. The method, then: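 Endogenous HLA-C*04:01 ligands were detected in the thermostability assays of both the C1R-A*02:01 and C1R-B*07:02 lines. Lysates were heated 10 min at 37-73 °C and pHLA immunoprecipitated with W6/32. Peptides were quantified by DIA-MS and Tm was taken from a logistic sigmoid fit.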

Take ILDPHVVLL: the thermal melting temperature runs as follows: (C1R-A*02:01) 54.8 °C; (C1R-B*07:02) 57.6 °C.
On the same counts, the results for VWDVIGRSL are 53.5 °C and 51.9 °C.
FTDEESRVF: the thermal melting temperature is 48.1 °C (C1R-A*02:01) and 46.7 °C (C1R-B*07:02).
Taken in the same sequence, the figures for SYDHVELTF were 51.3 °C and 51.9 °C.
Taken in the same sequence, the figures for SFDSTVRL were 52.9 °C and 54.6 °C.
With NYDEALRLL, the thermal melting temperature reads like this: (C1R-A*02:01) 54 °C; (C1R-B*07:02) 53 °C.
Taken in the same sequence, the figures for RFDSDVGEF were 54.9 °C and 54.5 °C.
With VADPYVVIM, the thermal melting temperature is, setting by setting: (C1R-A*02:01) 53.4 °C; (C1R-B*07:02) 54.6 °C.
As to AFDVHLNAF, the thermal melting temperature is, setting by setting: (C1R-A*02:01) 55.5 °C; (C1R-B*07:02) 55.9 °C.
Taken in the same sequence, the figures for AYDDKIYYF were 56.1 °C and 55.7 °C.
In the case of FYPPDPAQL, the thermal melting temperature was found to be 49.5 °C (C1R-A*02:01) and 51.5 °C (C1R-B*07:02).
Taken in the same sequence, the figures for HFDDFVTNL were 58.7 °C and 58 °C.
On to SFDVSQKF, for which the thermal melting temperature is, setting by setting: (C1R-A*02:01) 49 °C; (C1R-B*07:02) 49.7 °C.
Taken in the same sequence, the figures for VYDLLKTNL were 59 °C and 58.3 °C.
Taken in the same sequence, the figures for TFDASRTTF were 53.4 °C and 53.5 °C.
Turning to AFDLTEQRY, the thermal melting temperature is, setting by setting: (C1R-A*02:01) 55.9 °C; (C1R-B*07:02) 56.4 °C.
Taken in the same sequence, the figures for QLDPLVVEL were 50 °C and 46.9 °C.
Taken in the same sequence, the figures for IFDSKVTEI were 55.4 °C and 54.8 °C.
As for KADGVPVYL, the thermal melting temperature came out at 56.5 °C (C1R-A*02:01) and 57.1 °C (C1R-B*07:02).
Taken in the same sequence, the figures for VYDIAAKF were 56.9 °C and 57.6 °C.
NYDFGPIHM: the thermal melting temperature by setting is: (C1R-A*02:01) 54.2 °C; (C1R-B*07:02) 55.8 °C.
For the sequence FNDTFVHV, the thermal melting temperature runs as follows: (C1R-A*02:01) 49.3 °C; (C1R-B*07:02) 48.5 °C.
In the case of VFHVQQTEM, the thermal melting temperature came to 53.8 °C (C1R-A*02:01) and 54.5 °C (C1R-B*07:02).
On the same counts, the results for MLDPLEVHL are 47.2 °C and 52.5 °C.
